Among the data in ChEMBL document CHEMBL1157539, “Thousands of chemical starting points for antimalarial lead identification” (Nature, 2010) are Inhibition values, retold here.

Holding throughout (type): functional
In experiment [1] the test system is Plasmodium falciparum. The experiment can be described thus: GSK_TCMDC: Inhibition of Plasmodium falciparum 3D7 in whole red blood cells, using parasite LDH activity as an index of growth. Test compounds present at 2uM.
Experiment [2] has as its system Plasmodium falciparum. In words: GSK_TCMDC: Inhibition of Plasmodium falciparum Dd2 in whole red blood cells, using parasite LDH activity as an index of growth. Test compounds present at 2uM.
The next experiment concerns HepG2. The experiment can be described thus: GSK_TCMDC: Percent inhibition of human HepG2 cell line. Test compounds present at 10uM.

With `Nc1nc(N)c2c(Cc3ccccc3)cccc2n1`, the Inhibition (commonly the change of the read-out against control, counted positive when it falls) is 94% in the experiment with Plasmodium falciparum [1], 3% in the experiment with Plasmodium falciparum [2] and 68% with HepG2.

As for `CCCCCCCCNCC(O)c1cc(-c2ccc(Cl)cc2)nc2cc(C)ccc12` (stereo not given), the Inhibition was found to be 99% with Plasmodium falciparum [1], 99% with Plasmodium falciparum [2] and 0% with HepG2.

For the compound `Cc1cccc(CN2CCCN(Cc3ccc(C(=O)Nc4ccc(C(C)(C)C)cc4)cc3)CC2)c1.O=C(O)C(F)(F)F`, the Inhibition in the experiment with Plasmodium falciparum [1] stood at 97%; in the experiment with Plasmodium falciparum [2], 4%; in the experiment with HepG2, 57%.

With `COCc1ccccc1C(=O)NCCOc1cc(C)cc(C)c1`, the Inhibition in the experiment on Plasmodium falciparum [1] is 96%; with Plasmodium falciparum [2] it was 95%; in the experiment on HepG2, 26%.

Regarding `Cl.Nc1ccnc2ccc(OCCCCCCc3ccccc3)cc12`, the Inhibition is 100% in the experiment on Plasmodium falciparum [1], 99% in the experiment on Plasmodium falciparum [2] and 96% in the experiment with HepG2.

Turning to `O=C(Nc1cc(F)c(F)c(-c2cccnc2)c1)N1CCc2cc(Cl)c(Cl)cc21`, the Inhibition with Plasmodium falciparum [1] stood at 94%; with Plasmodium falciparum [2] it was 9%; in the experiment with HepG2 it was 0%.

As for `Cl.O=C(N[C@@H](Cc1cc(F)cc(F)c1)[C@H](O)CNCc1cccc(C(F)(F)F)c1)c1cc(C2CCCC2)cc(N2CCCC2=O)c1`, the values for the Inhibition with Plasmodium falciparum [1], with Plasmodium falciparum [2] and with HepG2 were 95%, 45% and 37%, respectively.

In the case of `COc1ccnc(NCCCNCc2cn(S(=O)(=O)c3ccccc3)c3ccccc23)c1`, the Inhibition worked out at 99% with Plasmodium falciparum [1], 18% in the experiment with Plasmodium falciparum [2] and 57% with HepG2.

On to `CN(C)CCNCc1ncsc1-c1ccc2c(Nc3ccc(F)cc3Cl)ccnc2c1`, for which the Inhibition in the experiment with Plasmodium falciparum [1] is recorded as 100%; in the experiment on Plasmodium falciparum [2], 95%; in the experiment with HepG2, 0%.

As for `CNC(=O)c1cnc(Nc2ccc(N3CCOCC3)cc2)nc1Nc1cccc(O)c1.O=C(O)C(F)(F)F`, the results for the Inhibition in the experiment on Plasmodium falciparum [1], with Plasmodium falciparum [2] and in the experiment with HepG2 were 90%, 78% and 23%, respectively.

For `COc1cc(NC(=O)c2ccc3oc4ccccc4c3c2)ccc1OCCN1CCCCC1.Cl`, the Inhibition in the experiment on Plasmodium falciparum [1] is 89%; with Plasmodium falciparum [2] it was 11%; in the experiment on HepG2, 12%.

Regarding `O=C(O)C(F)(F)F.c1cc(CN2CCCCC2)cc(-c2cccc(-c3nc4ccccc4[nH]3)c2)c1`, the Inhibition was determined as 100% in the experiment with Plasmodium falciparum [1], 37% in the experiment with Plasmodium falciparum [2] and 39% with HepG2.

Take `CCCCCCCn1c(=N)n(CC(O)c2ccc(Cl)c(Cl)c2)c2ccccc21.Cl` (stereo not given): the values for the Inhibition with Plasmodium falciparum [1], in the experiment with Plasmodium falciparum [2] and in the experiment on HepG2 were 98%, 100% and 99%, respectively.

`O=C(NC1CCN(Cc2ccccc2)C1)c1ccc(Nc2ccc(Br)cc2)nc1.O=C(O)C(F)(F)F` (stereo not given): the Inhibition in the experiment with Plasmodium falciparum [1] stood at 94%; with Plasmodium falciparum [2], 21%; with HepG2, 19%.

Take `COc1cccc(C=NN=c2cc(C)[nH]c3ccccc23)c1`: the Inhibition in the experiment with Plasmodium falciparum [1] was found to be 100%; in the experiment on Plasmodium falciparum [2] it was 46%; in the experiment on HepG2 it was 16%.

Take `CCOc1cc(C)ccc1C1CCN(CCCCNC(=O)c2ccc(-c3ccc(C(F)(F)F)cn3)cc2)CC1.Cl`: the Inhibition is given as 99% with Plasmodium falciparum [1], 45% in the experiment with Plasmodium falciparum [2] and 55% in the experiment with HepG2.

On to `CCCCCCCc1c2c(C)c(C(=O)OCC)nc-2cc2n1CC(C)=C2C.Cl`, for which the Inhibition in the experiment with Plasmodium falciparum [1] stood at 89%; in the experiment with Plasmodium falciparum [2], 10%; in the experiment on HepG2, 11%.

For `N#Cc1ccc(NC2(C(=O)N3CCN(c4cccc(Cl)c4)CC3)CC2)c2ccccc12`, the Inhibition is reported as 94% with Plasmodium falciparum [1], 66% in the experiment with Plasmodium falciparum [2] and 0% in the experiment on HepG2.

Take `CCOC(=O)c1ccc(NC(=O)Nc2cccc(-c3ccc(-c4nc5ccccc5[nH]4)cc3)c2)cc1`: the Inhibition with Plasmodium falciparum [1] is listed as 100%; with Plasmodium falciparum [2], 86%; with HepG2, 54%.

As for `CN1CCCN(c2ccnc3cc4c(cc23)N(C(=O)c2ccccc2Cl)CC4)CC1.Cl`, the Inhibition in the experiment with Plasmodium falciparum [1] is given as 88%; in the experiment on Plasmodium falciparum [2], 30%; with HepG2 it was 4%.

For the compound `Nc1ncc(-c2ccccc2)cc1-c1cccc2ncccc12.O=C(O)C(F)(F)F`, the Inhibition came to 97% in the experiment on Plasmodium falciparum [1], 99% in the experiment with Plasmodium falciparum [2] and 82% in the experiment with HepG2.

As to `O=C(Nc1cccc(C(F)(F)F)c1)c1ccc(S(=O)(=O)NC2CCN(CC3CCCCC3)C2)cc1.O=C(O)C(F)(F)F` (stereo not given), the Inhibition is 92% in the experiment on Plasmodium falciparum [1], 0% in the experiment with Plasmodium falciparum [2] and 16% in the experiment on HepG2.

Take `Cc1ccc(-c2ccn(Cc3cccc(OCc4ccccc4)c3)n2)cn1.Cc1ccc(-c2ccnn2Cc2cccc(OCc3ccccc3)c2)cn1`: the figures for the Inhibition with Plasmodium falciparum [1], in the experiment on Plasmodium falciparum [2] and in the experiment with HepG2 were 82%, 64% and 0%, respectively.

For `Cc1cc(OCCCN2CCCCC2C)ccc1NC(=O)COc1ccc(Cl)cc1C(=O)c1cc(Cl)cc(C#N)c1` (stereo not given), the Inhibition in the experiment on Plasmodium falciparum [1] amounted to 91%; in the experiment on Plasmodium falciparum [2], 14%; with HepG2, 23%.

On to `CN(C)CCCOc1ccc(CNCc2cccc(Oc3ccc(Cl)cc3)c2)cc1.O=C(O)C(F)(F)F`, for which the Inhibition was 100% with Plasmodium falciparum [1], 30% in the experiment on Plasmodium falciparum [2] and 52% with HepG2.

In the case of `CC(C)(C)c1ccc(CN2CCC(NC(=O)c3cc(-c4cccc(C(F)(F)F)c4)cs3)C2)cc1.O=C(O)C(F)(F)F` (stereo not given), the Inhibition in the experiment on Plasmodium falciparum [1] was determined as 98%; in the experiment with Plasmodium falciparum [2], 85%; in the experiment on HepG2 it was 24%.

On to `CCOC(=O)N1CCN(CCCCNc2c3ccc(Cl)cc3nc3ccc(OC)cc23)CC1.Cl`, for which the figures for the Inhibition in the experiment with Plasmodium falciparum [1], in the experiment with Plasmodium falciparum [2] and in the experiment on HepG2 were 100%, 98% and 25%, respectively.

On to `CN1CCN(CCCN(Cc2cccc(-c3ccc(CNCc4ccc5c(c4)OCO5)cc3)c2)C(=O)CCC2CCCC2)CC1.O=C(O)C(F)(F)F`, for which the Inhibition with Plasmodium falciparum [1] amounted to 98%; in the experiment with Plasmodium falciparum [2], 84%; in the experiment with HepG2 it was 91%.

As for `CCOc1ccc(-c2nonc2NC(=O)c2ccccc2)cc1OCC`, the figures for the Inhibition with Plasmodium falciparum [1], with Plasmodium falciparum [2] and with HepG2 were 99%, 100% and 6%, respectively.

As to `COc1ccc2ccccc2c1CCCCN1CCN(CC(c2ccc(F)cc2)N2CCC(N3CCCC3)CC2)CC1.O=C(O)C(F)(F)F` (stereo not given), the Inhibition was 99% in the experiment with Plasmodium falciparum [1], 73% in the experiment with Plasmodium falciparum [2] and 74% with HepG2.
